HEK cytotox: HEK 293 cell cytotoxicity; HEK 293 viability, ATP luminescence (CellTiter-Glo), 48-72 h; Potency, µM (top dose mostly 115 µM), for the others: at the highest dose activity change, negative = cytotoxicity, usual class: inhibitors; 94,000 compounds, 6.6% hits; note: nearly all actives have a fitted effect of over 60% in size
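Read-out: CellTiter-Glo ATP luminescence. Cells: HEK 293, 250 cells/well. Exposure: 48 or 72 hr, 37 degree Celsius.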
NIH3T3 tox: NIH 3T3 cell cytotoxicity. NIH 3T3 viability, CellTiter-Glo ATP luminescence, 48-72 h. Potency, µM (doses to about 96.7 µM), for the others: at the highest dose activity change, negative = cytotoxicity, actives largely listed as inhibitors. 94,000 compounds, 4.3% hits; note: nearly all actives have a fitted effect of over 55% in size
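Mouse fibroblast NIH 3T3 cells, 400 per well, received compound via pintool and were incubated for 48 or 72 hr prior to CellTiter-Glo ATP luminescence measurement.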
hNpr1 antagonist: antagonists of human natriuretic peptide receptor Npr1 | HEK293 hNpr1 GloSensor cGMP, ANP-stimulated luminescence | Potency, µM (top dose mostly 46.3 µM), inactives show at the top dose activity change, negative = inhibition, hits mostly inhibitors | 76,000 compounds, 1.6% hits | AID 1347048; calls by dose curve; note: nearly all actives have a fitted effect of over 60% in size
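HEK293 cells stably expressing human Npr1 and cGMP GloSensor pGS-40F, loaded 2 h with 2% GloSensor reagent, given compound 30 min at room temperature. Luminescence read before and 20 min after 0.1 nM hNppA.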
FLuc inh: inhibitors of firefly (Photinus pyralis) luciferase; Potency, µM (highest dose often 115 µM), most hits filed as inhibitors; 76,000 compounds, 2.5% hits; AID 1347043; purified P. pyralis luciferase, luminescence, biochemical; note: nearly all actives have a fitted effect of over 65% in size
Target sequence (P08659 whole entry, looked up): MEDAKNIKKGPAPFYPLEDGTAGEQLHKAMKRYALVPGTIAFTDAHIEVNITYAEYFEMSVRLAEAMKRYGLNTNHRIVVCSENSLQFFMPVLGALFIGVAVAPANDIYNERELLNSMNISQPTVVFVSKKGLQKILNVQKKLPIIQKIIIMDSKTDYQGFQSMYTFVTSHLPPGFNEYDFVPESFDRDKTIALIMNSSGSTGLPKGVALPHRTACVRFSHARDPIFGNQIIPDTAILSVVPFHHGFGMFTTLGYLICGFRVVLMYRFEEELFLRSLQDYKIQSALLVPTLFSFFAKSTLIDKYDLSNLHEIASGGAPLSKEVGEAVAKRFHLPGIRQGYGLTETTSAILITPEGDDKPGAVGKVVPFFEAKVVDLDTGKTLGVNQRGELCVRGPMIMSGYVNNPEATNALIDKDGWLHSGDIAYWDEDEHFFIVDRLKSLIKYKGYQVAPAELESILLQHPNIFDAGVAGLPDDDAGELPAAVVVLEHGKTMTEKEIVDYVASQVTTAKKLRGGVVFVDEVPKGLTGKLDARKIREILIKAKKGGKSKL
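FLuc 10nM, D-luciferin 10uM, ATP 10uM, Mg acetate 10mM, Tris acetate pH 7.5, Tween/BSA; cpd qHTS; enzyme added last; CCD luminescence.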
* = called active by the depositor; [ ] = remark or other dose. Rows were chosen to be rich in hits. Some 11% of all compounds tested hit in one or more screens of this group. Unless noted, calls come from the whole dose curve; as a rule, active = well fitted curve in the direction sought with a large enough effect; inconclusive = small, poorly fitted or top-dose-only effect, or another doubt; inactive = no such curve, though single readings can be large; an effect the other way counts as inactive or inconclusive. % is set by controls: 0 for no effect and ±100 for the full control effect; potency is the fitted concentration of half-maximal effect.

How did COc1ccc(NC(=O)O[C@@H]2CO[C@H]3[C@@H]2OC[C@@H]3Nc2nccc(-c3cccs3)n2)cc1 do in these assays?
HEK cytotox: 0%; NIH3T3 tox: -1%; hNpr1 antagonist: 6%; FLuc inh: inconclusive

Results for COCc1ccc2c(c1)c(OC(C)(C)C(=O)Nc1ccc(OC)cc1)nn2Cc1cccnc1 ?
HEK cytotox: -6%; NIH3T3 tox: inconclusive; hNpr1 antagonist: 5%; FLuc inh: inactive

Results for COc1ccc(-c2cc(-c3cccnc3)cn3cncc23)cc1 ?
HEK cytotox: inconclusive; NIH3T3 tox: 40µM*; hNpr1 antagonist: -18%[70.6 µM]; FLuc inh: inactive

How did O=C(O)c1cccc(-c2cc(C(F)(F)F)ccc2Cl)c1 do in these assays?
HEK cytotox: 5%; NIH3T3 tox: inactive

How did Cc1ccccc1CC1(CO)CCCN(c2ccc(-c3nccn3C)nn2)C1 (stereo not given) do in these assays?
HEK cytotox: 32µM*; NIH3T3 tox: inconclusive; hNpr1 antagonist: inconclusive; FLuc inh: inactive

Results for O=C(c1cccnc1)N1CCC2(CC1)CC(CCOc1ccncc1)CCO2 (stereo not given) ?
HEK cytotox: inconclusive; NIH3T3 tox: -29%

How did CC1(COc2ccccc2)COc2ccc(C(=O)NCc3cnccn3)cc2N1 (stereo not given) do in these assays?
HEK cytotox: inconclusive; NIH3T3 tox: inconclusive; hNpr1 antagonist: -2%[70.6 µM]; FLuc inh: inactive

What do the screens show for `Cc1ccc(Cn2c(C3CCN(C(=O)COc4cccc(C)c4)CC3)n[nH]c2=O)cc1`?
HEK cytotox: 0%; NIH3T3 tox: -30%; hNpr1 antagonist: -1%; FLuc inh: inactive

Results for COCCn1c(=O)n([C@H]2CCCN(C(=O)c3nn(C)c4ccccc34)C2)c2ncccc21 ?
HEK cytotox: inconclusive; NIH3T3 tox: -23%; hNpr1 antagonist: 10%; FLuc inh: inactive

Results for Cc1ccc(-c2nccn3cc(C(=O)O)nc23)cc1 ?
HEK cytotox: 3%; NIH3T3 tox: inconclusive; hNpr1 antagonist: 0%; FLuc inh: inactive

Results for CC1Oc2ccc(NC(=O)Nc3ccccc3)cc2CN(Cc2ccccc2)C1=O (stereo not given) ?
HEK cytotox: 45µM*; NIH3T3 tox: 35µM*; hNpr1 antagonist: inconclusive; FLuc inh: inconclusive

How did CC(=O)N1CCCN(C(=O)c2cc(-c3cc(Cl)cc(Cl)c3)nc3c2cnn3C)CC1 do in these assays?
HEK cytotox: 79µM*; NIH3T3 tox: inconclusive

How did O=C(Cc1ccc(F)cc1)N1CCC2(CC1)CC(c1cccc(C(F)(F)F)c1)=NO2 do in these assays?
HEK cytotox: 50µM*; NIH3T3 tox: 40µM*

Results for CN1CCC(N2CCC[C@@H](O)[C@H](NC(=O)c3ccc(OCc4ccccc4)cc3)C2)CC1 ?
HEK cytotox: 79µM*; NIH3T3 tox: inconclusive; hNpr1 antagonist: 7%; FLuc inh: inactive

What do the screens show for `CC(=O)Nc1ccc(CC(=O)N2CCC3(CCc4nn(Cc5ccccc5)c(=O)n4CC3)CC2)cc1`?
HEK cytotox: -2%; NIH3T3 tox: -11%

How did Cc1nnn2c(C(=O)NCc3ccc(Cl)cc3)cccc12 do in these assays?
HEK cytotox: 79µM*; NIH3T3 tox: 35µM*; hNpr1 antagonist: 0%[70.6 µM]; FLuc inh: inactive

Results for CN(C)C[C@@H]1CN(Cc2ccccn2)C[C@H]1NC(=O)c1cccc(Cl)c1 ?
HEK cytotox: inconclusive; NIH3T3 tox: inconclusive; hNpr1 antagonist: 7%; FLuc inh: inactive

Results for COc1cccc(-c2nnnn2[C@H]2CO[C@H]3[C@@H]2OC[C@@H]3NC(=O)c2ccccc2C(=O)O)c1 ?
HEK cytotox: -1%; NIH3T3 tox: -7%; hNpr1 antagonist: 4%; FLuc inh: inactive

Results for COc1ccc(Cl)cc1C(=O)N1CCCN(c2cc(-c3ccc(Br)cc3)[nH]n2)CC1 ?
HEK cytotox: 35µM*; NIH3T3 tox: 32µM*; hNpr1 antagonist: inconclusive; FLuc inh: inactive

Results for Cc1cccc(-c2nc(Cn3c(-c4ccccc4)nc(C)c(CCO)c3=O)c(C)o2)c1 ?
HEK cytotox: 79µM*; NIH3T3 tox: inconclusive; hNpr1 antagonist: -26%; FLuc inh: inactive

How did CCN1CCN(C(=O)C2CCCN(c3ccnc4ccnn34)C2)CC1 (stereo not given) do in these assays?
HEK cytotox: -21%; NIH3T3 tox: -15%

How did O=C(NC1CCN(Cc2cccc(-c3ccc(F)c(F)c3)c2)CC1)c1ccc(C(F)(F)F)cc1 do in these assays?
HEK cytotox: -17%; NIH3T3 tox: -31%

Results for COC1CN(c2cccc(F)c2)C12CCN(S(=O)(=O)Cc1ccccc1F)CC2 (stereo not given) ?
HEK cytotox: inconclusive; NIH3T3 tox: inconclusive; hNpr1 antagonist: -16%; FLuc inh: inactive

How did Cc1nn(-c2ccccc2)c2c1C(C(C)C)N(C1CCCN([S+](=O)([O-])c3ccccc3)C1)C2=O (stereo not given) do in these assays?
HEK cytotox: inconclusive; NIH3T3 tox: -13%

What do the screens show for `O=C(NCc1ccccc1Cl)C1CCN(c2nccc(Nc3ccccc3F)n2)CC1`?
HEK cytotox: inconclusive; NIH3T3 tox: 40µM*

How did O=C(Nc1cccc(C(F)(F)F)c1)N[C@H]1[C@H](O)[C@@H](N2CCC(Cc3ccccc3)CC2)[C@@H]2OC[C@H]1O2 do in these assays?
HEK cytotox: inconclusive; NIH3T3 tox: 35µM*; hNpr1 antagonist: -21%; FLuc inh: inactive

Results for COCCn1c(=O)c(C(=O)N2CCN(C(=O)c3cccc(Cl)c3)CC2)nc2cccnc21 ?
HEK cytotox: 3%; NIH3T3 tox: 2%

Results for Cc1noc(C)c1[S+](=O)([O-])N1CCCC(C(=O)N2CCC(N3CCCC3=O)CC2)C1 (stereo not given) ?
HEK cytotox: -13%; NIH3T3 tox: -22%

Results for Cc1cccc2c1O[C@H]1[C@H](CO)CN([S+](=O)([O-])Cc3ccccc3)[C@@H]21 ?
HEK cytotox: 79µM*; NIH3T3 tox: inconclusive

What do the screens show for `O=C(c1ccc2c(c1)OCO2)N1CCC(Cc2nc(-c3ccccc3)no2)CC1`?
HEK cytotox: 10µM*; NIH3T3 tox: inconclusive; hNpr1 antagonist: 4µM*; FLuc inh: inconclusive

What do the screens show for `O=C(c1c(-c2ccccc2)cc(=O)n2c1CCC2)N1CCCC1`?
HEK cytotox: -1%; NIH3T3 tox: 0%

Results for COc1ccc(CN2Cc3[nH]nc(-c4cccc(O)c4)c3CC2=O)cc1 ?
HEK cytotox: inconclusive; NIH3T3 tox: 10µM*; hNpr1 antagonist: -12%[70.6 µM]; FLuc inh: inactive

How did NC(=O)C1CCCN(Cc2ccc(-c3cnc4c(OCc5ccccc5)nccn34)cc2)C1 (stereo not given) do in these assays?
HEK cytotox: 45µM*; NIH3T3 tox: 40µM*; hNpr1 antagonist: -17%; FLuc inh: 45µM*

What do the screens show for `O=C1CN([S+](=O)([O-])c2ccc(F)cc2)CC(O)CN1Cc1cccc(F)c1` (stereo not given)?
HEK cytotox: -30%; NIH3T3 tox: inconclusive

Source: PubChem
